One assay concerns Klebsiella pneumoniae. As to conditions: Concentration 32 ug.mL-1;; ASSAY_TEST Inhibition of Bacterial Growth; detection method Absorption (OD600); MEDIA CAMHB; plate type 384well; NBS; CORNING #3640; time 18 hr.
A further assay relates to Candida albicans. The following applies: Concentration 32 ug.mL-1; ASSAY_TEST Inhibition of Fungal Growth; detection method Absorption (OD530).
In the next assay the test system is Cryptococcus neoformans. The following applies: Concentration 32 ug.mL-1; ASSAY_TEST Inhibition of Fungal Growth; detection method Resazurin; Absorption (OD600-OD570); plate type 384well; NBS; CORNING #3640.

This passage reports Inhibition results from ChEMBL document CHEMBL4513146, “CO-ADD screening of Karazin Kharkiv National University (Ukraine) compounds”.

Potency and affinity values are given separately.

A word on the Inhibition: it is the change of the read-out against control, counted positive when it falls. On to `CCOc1ccccc1NC(=O)Cn1nc2c(Sc3ccc(C)cc3C)nccn2c1=O`, for which the Inhibition was 5.52% in the assay on Klebsiella pneumoniae, -0.73% with Candida albicans and -9.54% in the assay with Cryptococcus neoformans.
The like results for `Cc1ccc(CN(c2ccccc2)S(=O)(=O)c2ccc3nncn3c2)cc1` were, in that order, -1.94%, -3.84% and -7.34%.
The like results for `CCc1nnc2ccc(S(=O)(=O)N(Cc3ccc(F)cc3)c3ccccc3)cn12` were, in that order, -0.12%, -0.14% and -7.1%.
For `Cc1ccc(NC(=O)CSc2nc3ccccc3n3c(C(C)C)nnc23)c(Cl)c1`, the values for the Inhibition in the assay on Klebsiella pneumoniae, in the assay on Candida albicans and in the assay with Cryptococcus neoformans were 0.92%, 27.99% and -3.15%, respectively.
Consider `COc1ccc(NC(=O)Cn2nc3nc(Nc4ccc(F)cc4)ccn3c2=O)cc1Cl`, for which the Inhibition with Klebsiella pneumoniae is 7.26%; in the assay with Candida albicans, 4.14%; in the assay on Cryptococcus neoformans it was -6.17%.
Take `CCc1nnc2c(S(=O)(=O)N(Cc3cccc(C)c3)c3ccc(Cl)cc3)cccn12`: the Inhibition with Klebsiella pneumoniae is 3.49%; in the assay with Candida albicans, 0.59%; in the assay with Cryptococcus neoformans, -3.81%.
As to `COc1ccc(NC(=O)Cn2nc3c(N4CCCC4)nccn3c2=O)cc1Cl`, the Inhibition was 15.87% in the assay with Klebsiella pneumoniae, 1.28% with Candida albicans and -15.33% with Cryptococcus neoformans.
The like results for `CC(C)c1ccc(NC(=O)Cn2nc3c(SCc4ccccc4)nccn3c2=O)cc1` were, in that order, 2.82%, 10.67% and -15.97%.
For `CCOC(=O)c1ccccc1NC(=O)Cn1nc2c(Oc3ccccc3)nccn2c1=O`, in that order: 14.49%, 0.37% and -11.47%.
On to `O=C(CSc1nnc2ccc(C(=O)Nc3cccc(F)c3)cn12)Nc1ccc(F)c(F)c1`, for which the Inhibition in the assay on Klebsiella pneumoniae is 2.94%; in the assay with Candida albicans, 5.97%; with Cryptococcus neoformans, -3.04%.
For `Cc1cccc(N(Cc2cccc(F)c2)S(=O)(=O)c2cccn3c(C)nnc23)c1`, in that order: 14.45%, 2.26% and -8.56%.
With `Cc1ccc(NC(=O)Cn2nc3c(Sc4ccccc4)nc4ccccc4n3c2=O)cc1C`, the figures for the Inhibition with Klebsiella pneumoniae, in the assay on Candida albicans and in the assay with Cryptococcus neoformans were 0.03%, 0.48% and -2.74%, respectively.
The like results for `CCCCn1c(=O)c2sccc2n2c(SCc3cccc(C(F)(F)F)c3)nnc12` were, in that order, -0.52%, 0.84% and -14.78%.
For `COc1ccc(NC(=O)Cn2nc3c(Oc4ccc(C)cc4)nccn3c2=O)cc1Cl`, in that order: 0.22%, 18.79% and -4.53%.
The like results for `CCOc1ccc(NC(=O)Cn2nc3c4cc(-c5ccc(C)cc5)nn4ccn3c2=O)cc1` were, in that order, 14.64%, 1.16% and -37.08%.
Take `CCCN(C)c1nccn2c(=O)n(CC(=O)Nc3ccc(C#N)cc3)nc12`: the Inhibition in the assay on Klebsiella pneumoniae is 16.62%; in the assay on Candida albicans, 0.92%; with Cryptococcus neoformans, -9.74%.
In the case of `O=C(Cn1nc2c(Oc3ccccc3)nccn2c1=O)Nc1ccccc1Cl`, the results for the Inhibition in the assay with Klebsiella pneumoniae, in the assay with Candida albicans and in the assay on Cryptococcus neoformans were 5.8%, -0.88% and -12.94%, respectively.
The like results for `CC(C)Cn1c(=O)c2sccc2n2c(=O)n(Cc3ccc(Br)cc3)nc12` were, in that order, 4.98%, -2.24% and -27.05%.
The like results for `CCOC(=O)c1ccc(NC(=O)Cn2nc3ccc(SC(C)(C)C)nn3c2=O)cc1` were, in that order, 7.26%, 5.28% and -37.99%.
For the compound `Cc1nnc2ccc(S(=O)(=O)N(Cc3cc(F)cc(F)c3)c3ccccc3)cn12`, the Inhibition in the assay on Klebsiella pneumoniae was 7.27%; in the assay on Candida albicans, 2.01%; in the assay with Cryptococcus neoformans, -9.38%.
The like results for `Cc1nnc2ccc(S(=O)(=O)N(Cc3ccccc3Cl)c3cccc(F)c3)cn12` were, in that order, 7.69%, 4.75% and -10.07%.
For `CCc1ccccc1NC(=O)Cn1nc2n(CCC(C)C)c(=O)c3sccc3n2c1=O`, in that order: 0.67%, 8.44% and -17.68%.
The like results for `O=C(Cn1nc2c(N3CCOCC3)nccn2c1=O)Nc1cc(C(F)(F)F)ccc1Cl` were, in that order, 12.08%, 2.84% and -4.39%.
Turning to `COC(=O)c1ccc(NC(=O)Cn2nc3c(Oc4ccccc4C)nccn3c2=O)cc1`, the Inhibition in the assay on Klebsiella pneumoniae is -1.16%; in the assay with Candida albicans, 1.31%; in the assay on Cryptococcus neoformans it was -4.07%.
Turning to `COc1ccccc1-n1ccn2c(SCC(=O)Nc3ccc4c(c3)OCCO4)nnc2c1=O`, the Inhibition is 16.4% in the assay with Klebsiella pneumoniae, 6.52% in the assay on Candida albicans and -7.16% with Cryptococcus neoformans.
On to `CCCCn1c(=O)c2sccc2n2c(=O)n(CC(=O)NC(C)C)nc12`, for which the results for the Inhibition with Klebsiella pneumoniae, with Candida albicans and in the assay with Cryptococcus neoformans were 11.23%, 0.06% and -16.69%, respectively.
Turning to `CCC(Sc1nnc2c(=O)n(-c3cccc(OC)c3)ccn12)C(=O)Nc1cc(F)ccc1F` (stereo not drawn), the results for the Inhibition in the assay with Klebsiella pneumoniae, with Candida albicans and with Cryptococcus neoformans were 2.62%, 1.66% and -8.66%, respectively.
With `COc1ccc(-c2cc3c4nn(CC(=O)Nc5ccc(OC)c(OC)c5)c(=O)n4ccn3n2)cc1`, the Inhibition was 11.9% in the assay on Klebsiella pneumoniae, -0.77% in the assay with Candida albicans and -19.32% with Cryptococcus neoformans.
For `O=C(Cn1nc2c3sc(N4CCCC4)nc3ncn2c1=O)Nc1ccccc1Cl`, in that order: 7.88%, 4.36% and -9.84%.
Take `CC(C)c1ccc(NC(=O)Cn2nc3ccc(SCc4ccc(Cl)cc4)nn3c2=O)cc1`: the Inhibition in the assay on Klebsiella pneumoniae was 6.44%; with Candida albicans it was 14.48%; in the assay with Cryptococcus neoformans, -27.26%.
`COc1ccccc1Cn1c(=O)c2sccc2n2c(=O)n(Cc3ccccc3)nc12`: the Inhibition with Klebsiella pneumoniae was 5.78%; with Candida albicans it was -0.06%; with Cryptococcus neoformans it was -28.67%.
